Source: ChEMBL document CHEMBL4888484, “Replenishing the malaria drug discovery pipeline: Screening and hit evaluation of the MMV Hit Generation Library 1 (HGL1) against asexual blood stage Plasmodium falciparum ,using a nano luciferase reporter read-out” (2022)
Screen size: about 4,800 compounds; about 410 (8.5%) showed an effect of 50% or more. The sample as a whole holds a higher share of strong results than the screen did.

test system: Plasmodium falciparum; assay: Confirmatory screen in NF54 pLDH assay, in single point, at 2uM, 72h; assay type: functional, Erythrocyte; conditions: timepoint 72 hour

SMILES | % Inhibition [%]
Cc1c(C)n(C[C@@H](O)CNC2CCCC2)c2c(Cl)cccc12 | -18
OC[C@H]1CCc2nnc(C(F)F)n2C1 | 11
CN(CC(=O)Nc1ccccc1C(F)(F)F)C1CNC1 | 8
O=C(NCC1CCCCC1)c1cn[nH]c1-c1ccccc1 | 6
O=C(Nc1ccc2c(c1)OCCCO2)c1ccsc1 | 5
CC(C)C(NC(=O)c1ccccc1F)C(=O)NC1CCC(N(C)C)C1 (stereo not drawn) | -9
CN1N=C(C(=O)NC2CCC3CCCCC3C2)CCC1=O (stereo not drawn) | -20
CN(C)CCCNc1nc(N2CCCC2)c2c(c1C#N)CCN(C)C2 | 14
CC(=O)N1C(C(=O)O)Cc2c([nH]c3ccccc23)C1c1ccc2c(c1)OCO2 (stereo not drawn) | 5
Cc1nc2cc3c(cc2n1CC(=O)Nc1ccc(Cl)cc1)OCCCO3 | 15
Cc1cc2ncc(-n3cncn3)c(-c3ccccc3)n2n1 | 8
Cc1cccc(OC(=O)O[C@H]2c3nccnc3C(=O)N2c2ccc(Cl)cn2)c1 | 16
CCOC(=O)c1nc[nH]c1-n1nc(C)cc1C | 7
COc1ccc(S(=O)(=O)N2CCC(c3cc(N)on3)CC2)cc1Cl | 40
Cc1nn(-c2ncc(C(F)(F)F)cc2Cl)c(=O)n1-c1ccc(OCc2ccccc2)cc1 | -12
COc1ccc2c(c1)CN(Cc1ccccc1Cl)CC[C@H]1COC(=O)N21 | -1
C[C@@H](C1CCCC1)N1C(=O)NC(CC(F)(F)F)C1=O (stereo partly drawn) | -23
Cc1nn(C)cc1C(=O)N1CCN(c2nncc3ccccc23)CC1 | -10
Cc1c(S(=O)(=O)NCCn2nc(C(F)(F)F)cc2C)cnn1C | 8
C#CCN(CCCc1ccccc1C)[C@H]1CCS(=O)(=O)C1 | -23
FC(F)Oc1ccc(-c2c[n+](-c3cccc(C(F)(F)F)c3)c3n2CCCCC3)cc1 | 42
CC(C)c1ccc(S(=O)(=O)Nc2ccc3nc(NC(=O)c4ccccc4)sc3c2)cc1 | 6
CC(C)(C)OC(=O)NC1CCN(c2ncc(C(=O)NCc3ccc(F)c(Cl)c3)c(N)n2)CC1 | -10
Cc1[nH]c2ncnc(NC(=O)c3cccc(-n4ccnn4)c3)c2c1C | 12
CC(=O)c1cc(-c2cc(O)cc(CC[C@H]3CCCCN3)c2)ccc1O | 85

SMILES | % Inhibition [%]
Cc1cc2c(OC[C@@H](O)CN3CCOCC3)cccc2[nH]1 | -7
CCOc1ccc(C2C(C(=O)O)CCC(=O)N2C2CCCCC2)cc1 (stereo not drawn) | 10
O=S1(=O)CCN(OCc2ccc(Cl)cc2)CC1 | 15
COc1ccc(S(=O)(=O)N2CCN(S(=O)(=O)c3ccc(OC)cc3)C2)cc1 | -2
Oc1cccc(CN[C@H]2CCCc3occc32)c1Cl | 83
Cc1cc[n+]2c(-c3ccccc3)cc(-c3ccccc3)nc2c1 | 50
COc1ccc2c(c1)[n+](CC(=O)c1ccc(-c3ccc(Br)cc3)cc1)c(CO)n2C | 54
Cc1nn(C)c(NC(=O)c2ccc(C(C)(C)C)cc2)c1C1=CCCCC1 | -5
O=C(c1ccc2ccccc2c1)N1CCC[C@H]1c1nc2ccccc2s1 | 11
O=C(NCc1ccc2c(c1)OCO2)C(F)(F)C(F)(F)C(F)(F)C(F)(F)C(=O)NCc1ccc2c(c1)OCO2 | -19
Cn1cncc1CC(=O)Nc1ccnc(NC(=O)OC(C)(C)C)c1 | 100
COc1ccc(OC)c(NC(=O)CN2CCc3[nH]c4ccc(F)cc4c(=O)c3C2)c1 | 83
FC(F)(F)C1CN(c2nc(-c3ccccn3)nc3c2CCC3)C1 | 54
CC(C)c1c2cc3c(cc2nn1-c1ccccc1)OCCO3 | -11
COc1cccc(NC(=O)Nc2ccc3c(c2)NC(=O)C(C)(C)O3)c1 | -4
O=C(NCCCn1ncc2c(Cl)cccc21)C1CCC1 | 8
Cc1cccnc1C(F)(F)C(=O)Nc1cc(C)c(O)c(C)c1 | 11
C[C@@H]1CN(c2ccc(N)cn2)C[C@H](C)O1 | -12
CCOCCC1(CN=C(N)N2CCCCC2)CCCC1 | 5
C[N+]12CCCCC1C(OC(=O)C1(c3ccccc3)CCCC1)CCC2 (stereo not drawn) | 60
CCc1sc(N(C(=O)Cc2ccccc2)c2ccc(C)cc2C)nc1-c1ccc(Cl)cc1 | 12
Cn1c(C(=O)N2CC[C@H](N)C2)ccc1-c1cccc(Br)c1 | 11
COc1cccc(-c2cc(O)cc(CC[C@H]3CCCCN3)c2)n1 | 89
COc1ccc(OC)c(S(=O)(=O)N2C[C@H]3CCCC(=O)N[C@H]3C2)c1 | 9
CC(C)c1ccc(Oc2cnn(-c3cccc(Cl)c3)c(=O)c2Nc2cccc(C(=O)NC3CC3)c2)cc1 | 54

SMILES | % Inhibition [%]
Clc1ccc(COc2ccc(Cl)cc2CNCCCn2ccnc2)c(Cl)c1 | 100
CC[n+]1c(/C=C/N(C)c2ccccc2)oc2ccccc21 | 76
COc1ccc(CC(=O)NCCOCCO)cc1 | 8
CCC[C@H](C)c1nc(N2CCN(C(=O)Cc3ccc(OC)cc3)CC2)c2cnn(-c3ccccc3)c2n1 | 9
CC(C)(C)c1cc2c(NCC3=CCOCC3)nccn2n1 | 9
O=C(O[C@@H](c1ccccc1)N1C(=O)C(C(F)(F)F)(C(F)(F)F)c2ccccc21)C(C(F)(F)F)C(F)(F)F | 12
COc1ccc(C2=NC3(CCN(Cc4ccccc4)CC3)N[C@H](c3cc(Cl)ccc3O)C2)cc1 | 9
COC(=O)c1ccccc1NC(=O)NCCn1nnc2cc(S(=O)(=O)N(C)C)ccc21 | 32
O=C(NC[C@H](O)c1ccc(Cl)s1)c1ccsc1 | 2
COc1cccc(N2CCN(C(=O)c3cn4cc(-c5ccc(Cl)cc5)ccc4n3)CC2)c1 | 2
Oc1cccc(CN2CCC3(CC2)C[C@H](c2ccccc2)CN(C2CC2)C3)c1 | 29
O=C(Cc1ccc(C(=O)Nc2nc(-c3ccccc3)cs2)cc1)c1ccccc1 | 12
O=C(NS(=O)(=O)C1CCOCC1)c1csc(-c2ccco2)n1 | -10
Cc1ccccc1S(=O)(=O)N1CCN(c2c(C)n(-c3ccccc3)c(=O)n(CC(C)C)c2=O)CC1 | 14
CC(=O)c1nc2cc(F)c(N3CCOCC3)cc2nc1C | -13
CCCN1C(=O)c2ccccc2N2C(=O)CC[C@@]12C(=O)Nc1ccc(OC)cc1 | 92
Cc1ccc(S(=O)(=O)N2CCCC(=O)c3ccccc32)cc1 | 0
Cc1ccc(NC(=O)Cn2c(C)nc3c(-c4ccccn4)nsc3c2=O)c(C)c1 | 12
COCCN(Cc1c(-c2ccccc2)noc1N1CCN(C)CC1)C(=O)c1ccc(C)cc1 | 12
Cc1cc(=O)[nH]c(-n2nc(C3CC3)cc2NC(=O)c2ccc(C(C)(C)C)cc2)n1 | 52
COc1cc(CC2CN(C(=O)c3cscn3)C2)cc(OC)c1 | 3
Cc1ccc(Cn2c(=O)c(C(=O)NCc3ccc4c(c3)OCO4)nn(-c3ccc(C(C)C)cc3)c2=O)cc1 | 52
CCn1c(C)c(C)c2cc(C(=O)Nc3cccc(S(=O)(=O)N4CCOCC4)c3)ccc21 | 4
CCC(CC)C(=O)c1c[nH]c(C(N)=O)c1 | -17
COc1ccc(CC2C(O)C(Cc3ccc(OC)cc3)C3CCC2N3C)cc1 (stereo not drawn) | 6

SMILES | % Inhibition [%]
COc1ccc(NC(=O)CCC(=O)NCc2ccco2)cc1 | 15
CCN1CCN(CC(=O)N2N=C(c3ccc(C)c(C)c3)C[C@H]2c2cccn2C)CC1 | 2
Cc1ccc(CNC(=O)[C@@H](C)C2CCOCC2)cc1C | 7
O=C(NCC1CCOCC1)c1ccc2n[nH]c(=O)n2c1 | 6
COc1cccc(S(=O)(=O)N(C)[C@H]2CCc3n[nH]c(=O)n3CC2)c1 | 1
CCN(C[C@H](C)C#N)C(=O)C(=O)Nc1ccc(F)cc1Cl | 13
CO/N=C(\Nc1cc(C)ccc1C)c1nonc1N | 16
c1ccc(N2CCN(CCN[C@H]3CCc4cc5c(cc43)CCC5)CC2)cc1 | 9
O=C(NCc1ccco1)c1ccc2c(c1)OCO2 | -7
COc1ccc(CCN[C@@H]2c3ccccc3C(=O)N2C2CCCCC2)cc1OC | 10
COc1ccc(C)cc1NC(=O)N1CC(c2nc(C(C)C)nn2C)C1 | 1
COc1cccc2c1OCC(=O)N([C@@H](C)c1ccccc1)C2 | -12
Cc1cccc(NC(=O)CC(C)(C)CC(=O)O)c1C | 13
CC(=O)Nc1ccc(C)cc1S(=O)(=O)N1CC=C(c2c(C)n(Cc3ccccc3C)c3ccccc23)CC1 | 90
c1ccc(C2=NN(c3ccc(-c4cc(-c5ccccc5)[n+](-c5ccccc5)c(-c5ccccc5)c4)cc3)[C@H](c3ccccc3)C2)cc1 | 97
O=C(O)CCCC(=O)NCCc1ccc(Cl)cc1 | -19
CC1=NN(c2nc(C)cc(O)n2)C(=O)C1 | -6
Cc1ccc(S(=O)(=O)Cc2nc(-c3ccc(C(=O)Nc4c(C)cccc4C)cc3)oc2C)cc1 | 13
CCCc1noc([C@H]2CC(=O)N(c3ccccc3C)C2)n1 | 8
O=C(Nc1onc2c1CCC2)c1ccc2ccccc2c1 | 41
O=C(COc1ccc(Cl)cc1)N1CC(n2cnnc2C2CC2)C1 | -4
CCc1ccc(C(=O)Nc2cnc(-n3ccnc3)nc2)cc1 | 29
COc1ccc(-n2nc(C(=O)N3CCOCC3)c(=O)cc2OC)cc1 | 3
